Source: the supplement of paper PMC3334620
The full ranking holds about 33,000 sequences; the median of “E-score (-0.5 to 0.5)” is about -0.016, and the highest 2% start at about 0.3. For the sample, the highest values were picked, then their nearest neighbours and some sequences at random.

The sequences below were run against T1, Yer184c (UniProt P39961) (assay: PBM E-score (8-mer binding enrichment) (E-score (-0.5 to 0.5)); higher = stronger / more preferred TF binding). Settings: protein concentration: 100 nM; construct: GST-full length.
T1 sequence: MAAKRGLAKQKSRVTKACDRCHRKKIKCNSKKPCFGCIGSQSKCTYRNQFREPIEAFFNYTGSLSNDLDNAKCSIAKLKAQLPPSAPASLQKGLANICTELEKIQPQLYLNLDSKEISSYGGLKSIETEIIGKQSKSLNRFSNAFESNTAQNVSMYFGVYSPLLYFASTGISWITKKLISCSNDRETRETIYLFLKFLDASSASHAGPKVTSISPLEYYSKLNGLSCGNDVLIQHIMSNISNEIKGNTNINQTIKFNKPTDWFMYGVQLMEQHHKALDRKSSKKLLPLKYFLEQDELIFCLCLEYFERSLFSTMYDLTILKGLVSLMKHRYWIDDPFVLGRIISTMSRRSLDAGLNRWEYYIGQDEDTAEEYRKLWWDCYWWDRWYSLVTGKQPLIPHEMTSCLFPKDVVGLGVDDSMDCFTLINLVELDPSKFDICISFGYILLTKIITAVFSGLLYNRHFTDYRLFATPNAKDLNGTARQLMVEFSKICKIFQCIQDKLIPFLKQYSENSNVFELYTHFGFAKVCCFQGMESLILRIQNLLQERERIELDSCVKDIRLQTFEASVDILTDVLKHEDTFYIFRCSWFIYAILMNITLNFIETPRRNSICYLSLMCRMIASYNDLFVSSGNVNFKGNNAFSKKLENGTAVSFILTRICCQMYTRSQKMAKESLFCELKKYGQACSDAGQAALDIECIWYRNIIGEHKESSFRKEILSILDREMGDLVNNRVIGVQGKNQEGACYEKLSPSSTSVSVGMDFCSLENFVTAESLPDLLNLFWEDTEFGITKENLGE
Description: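 Universal 'all 10-mer' protein binding microarrays (Agilent AMADID 015681) probed with GST-tagged S. cerevisiae TFs (full-length or DBD) made by in vitro transcription/translation (PURExpress), about 100-200 nM. Bound TF was detected with fluorescent anti-GST. Each ungapped 8-mer (which stands for itself and its reverse complement) is scored by the PBM enrichment score (E-score), a modified Wilcoxon-Mann-Whitney statistic from -0.5 to +0.5, computed with the Universal PBM Analysis Suite. Scale: above 0.35 generally sequence-specific binding.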

Sequence	PBM E-score
TGACCGAA	0.228
AGTTTCCC	-0.0163
TAACAATA	0.158
TATTCCGA	0.389
ATCAAGTC	-0.0287
TAGGATCA	-0.0016
CCACGGAG	0.0656
CCTACTGA	-0.151
GATTGGCC	-0.0975
ACGGACTC	0.0365
ATCTCTTC	0.0858
ATGGCCCG	-0.0155
CCGGCTTC	0.307
CGCGGATC	0.13
CGAACCGC	0.189
CCGCGGAA	0.416
ATCCGACA	0.162
CAACGTGC	-0.133
CACGCCGA	0.153
GTCTCAAC	-0.0423
CGAACCCA	-0.0147
ATCCCATC	-0.19
AGCACTCG	-0.0898
AGAAAGCG	-0.0479
ATTCTCGC	-0.192

Sequence	PBM E-score
AGTCCGAC	-0.14
GGAGGTAA	-0.0289
GGGCGATA	-0.222
CCGCGCGG	0.386
CCCGTTAA	-0.0453
ACGCGCAA	0.156
ACCTTACG	0.00591
CGGAACCA	0.338
TGCGGCAA	0.0333
GTCCTGCA	-0.122
ACAACGTC	-0.0597
GCCCGGAA	0.359
CAGCCGAA	0.229
ACCCTACA	-0.0427
ATCCCGGA	0.274
TACGGATA	0.195
CGCAGTGC	-0.204
GGTCGAAA	-0.168
AAGCGCTC	0.0112
ACCGAACT	0.306
GGAAAAAC	0.124
GCCGGCCC	0.343
GACGGCGA	-0.034
CGGGGAAA	0.15
CCCGAGGA	0.0175

Sequence	PBM E-score
GCAGAGCA	0.0245
CTGCATAA	0.11
CTTTAGTA	-0.0339
TGTCGGAA	0.163
ATAGAAAG	-0.0692
GAAAACCA	-0.0101
AACGGACA	0.202
ACGCCGCG	0.0694
CTAGTGAG	-0.0187
ACGCCCGA	0.056
GTTAGCTA	-0.119
CCAACCAC	-0.0234
AATCCTCA	-0.0565
AGAAATTA	0.354
AGCCGGGC	0.172
AATCTTAG	0.124
AGGAACGA	-0.141
TGCCCGAA	0.0801
ATCAAGCG	0.0135
AGGGTGAA	-0.136
CGGAACTC	0.202
GGTATCAA	-0.0802
ATGAACAG	0.17
AAACGGAA	0.403
ATATTAAA	0.368

Sequence	PBM E-score
CCGGATAC	0.257
CGGTACCC	-0.0697
AAAAGCCG	0.244
AAGATAGT	0.108
GATTCGGA	0.329
GCCCTTCA	-0.0881
CCGAGCCA	0.219
ATCCGGAG	0.398
ATCCCATG	-0.297
CGGACAAA	0.353
TAAGCCGA	0.369
ACACTGCT	-0.244
AGTAATAC	0.106
GCCGCGGA	0.386
ACCGCGGA	0.314
CCGAAATA	0.34
AAATGCCG	0.353
CGACCGAA	0.273
ATGCCAAA	-0.0656
CAATTCCC	0.178
GCGGACAA	0.298
GTTCTGGA	0.0262
ACAGCCGG	0.343
GCGCCGCA	0.166
ACCATTGC	-0.0741

Sequence	PBM E-score
GCGGAATA	0.205
ACGCCAAT	-0.0124
ATTTTATG	0.217
AATAAATG	0.174
ACTTCACC	0.18
ATCGCGGA	-0.00991
AAAGTTAT	0.134
ATGTAGAA	-0.0706
CCGGACGA	0.323
CCGGGTAC	0.117
AAGGTGAA	-0.0939
GCCGAATA	0.361
CGCGGAAC	0.382
AGCCGGTG	0.225
ACGGCAAG	0.0759
CACCGGAA	0.368
GCGCTTTA	0.0325
CGAGAGAG	0.166
ATTCCCGG	0.384
AGCCGGGG	0.0566
ATCGGCGC	0.275
TCGCCGAA	0.316
CACCGGCC	0.177
CCGGTAAG	0.369
CTATATAC	0.247

Sequence	PBM E-score
TCCGAAAA	0.264
AGAACAAA	0.349
AGCCCTCC	-0.201
CACTGCGA	-0.0568
ATCCGGCG	0.321
AGTCGCAA	-0.0383
CGGTAAAG	0.314
GTATCTTA	0.197
ATCCGTTC	0.29
CCGACTGA	0.00051
GACGGATA	0.125
CCGGTCCC	0.0884
ACTTCCAG	-0.112
CTTCCGCA	0.068
AAGGCCGC	0.051
ACCAGACT	-0.0238
ATTCCGAG	0.353
CAGGAACG	-0.0846
CATCAATC	-0.0552
AGGAATAC	-0.0183
AAGGACAA	0.0335
ACGGCCAA	0.192
GCGATCAC	-0.19
ACGCCGCC	-0.0562
GCGGATCA	0.105

Sequence	PBM E-score
AGGAACAG	-0.19
CACGGAAG	0.149
TAGCTCCA	-0.0638
ACCGGATA	0.187
AAGTATTC	0.0574
CGGATACG	0.247
ATAGAATC	0.128
AATTGCGC	0.16
ACATCTCG	0.00537
GCTAGGAA	0.0829
AATTCCGC	0.208
CCGCGGCC	0.374
AAACTCGA	0.0301
ATTTGTGA	0.0908
CCCCGCGA	-0.0621
GCCGAAGA	0.315
ATATATTG	0.0957
AGTCGGCC	0.135
CATTCCGG	0.318
AGATGGCG	0.0474
AAACCCGA	0.215
CAGCCGCA	-0.134
